HP1b binding inh – blocks HP1-beta chromodomain binding to methylated histone tails; P83916; AlphaScreen HP1-beta / biotin-H3K9me3 peptide binding; Potency, µM (doses to about 114 µM), for the others: at the top dose activity change, negative = inhibition, hits mostly inhibitors; 0.56% of 390,000 active; note: nearly all actives have a fitted effect of over 70% in size
Target sequence (P83916 whole entry, looked up): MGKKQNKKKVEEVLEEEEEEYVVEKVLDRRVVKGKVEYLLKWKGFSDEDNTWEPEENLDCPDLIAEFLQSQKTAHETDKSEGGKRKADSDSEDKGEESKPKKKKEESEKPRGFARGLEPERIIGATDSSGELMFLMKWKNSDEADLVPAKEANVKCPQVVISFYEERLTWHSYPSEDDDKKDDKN
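AlphaScreen: HP1-beta (50 nM) preformed 30 min with biotin-H3(1-18)K9me3 peptide (50 nM) in PBS pH 7.4, 0.01% Tween-20. Compound added for 30 min at RT, then streptavidin donor/nickel chelate acceptor beads (10 ug/mL) for 30 min.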
PLK1 PBD inh – blocks phosphopeptide binding to human PLK1 polo-box domain; P53350; 2.8% of 360,000 active; Potency, µM, inactives show max response, negative = inhibition, usual class: inhibitors; Plk1 PBD binding of FITC phosphopeptide, fluorescence polarization; note: series mostly up to about 57 µM; % is set by controls: 0 for no effect and ±100 for the full control effect; nearly all actives have a fitted effect of over 65% in size
Target sequence (P53350 whole entry, looked up, the tested form may be a part): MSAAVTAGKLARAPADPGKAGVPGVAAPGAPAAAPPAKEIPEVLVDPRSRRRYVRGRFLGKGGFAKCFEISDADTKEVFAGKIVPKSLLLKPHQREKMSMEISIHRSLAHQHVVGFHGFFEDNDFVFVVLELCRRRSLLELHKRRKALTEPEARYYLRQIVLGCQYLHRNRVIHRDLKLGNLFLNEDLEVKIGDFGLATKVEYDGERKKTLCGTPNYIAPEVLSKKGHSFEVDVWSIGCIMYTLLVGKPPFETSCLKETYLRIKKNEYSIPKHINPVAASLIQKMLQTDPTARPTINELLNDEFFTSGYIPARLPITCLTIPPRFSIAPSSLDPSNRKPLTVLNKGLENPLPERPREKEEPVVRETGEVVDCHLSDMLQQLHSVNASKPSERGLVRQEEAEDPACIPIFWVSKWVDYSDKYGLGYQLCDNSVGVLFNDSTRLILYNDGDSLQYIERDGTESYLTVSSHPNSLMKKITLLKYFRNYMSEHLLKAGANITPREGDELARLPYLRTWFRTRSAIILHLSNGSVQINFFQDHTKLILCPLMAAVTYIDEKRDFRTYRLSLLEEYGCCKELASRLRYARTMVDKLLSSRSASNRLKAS
BAZ2B inh – BAZ2B (human) inhibition. Q9UIF8. AlphaScreen BAZ2B-H3K14Ac peptide displacement. Potency, µM (highest dose often 114 µM), for inactives: at the highest dose activity change, negative = inhibition, most hits filed as inhibitors. 4.4% of 360,000 active; note: % is set by controls: 0 for no effect and ±100 for the full control effect; nearly all actives have a fitted effect of over 60% in size
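AlphaScreen displacement: compounds (up to 110uM) incubated 30 min at room temperature with a preformed 50 nM BAZ2B/50 nM biotinylated H3K14Ac peptide complex in PBS pH 7.4 with Tween-20. Donor and acceptor beads at 10 ug/mL final added, 20 min light-protected before reading.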
JMJD2A Tudor inh – JMJD2A Tudor domain (human) inhibition | AlphaScreen JMJD2A-Tudor / H3K4me3 peptide binding | 4.4% of 390,000 active | Potency, µM (series often up to 114 µM), without a hit: at the top dose activity change, negative = inhibition, usual class: inhibitors | AID 504339; note: % is set by controls: 0 for no effect and ±100 for the full control effect; nearly all actives have a fitted effect of over 50% in size
Sfp inh – Sfp phosphopantetheinyl transferase inhibition | Q9F4F7 | 3.5% of 310,000 active | AID 1490 | Potency, µM, inactives show largest response in the series, negative = inhibition, hits mostly inhibitors | Biochemical Sfp PPTase activity, qHTS;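 note: the enzyme is Sfp with the accession as filed and its product quenches rhodamine fluorescence; 0% = enzyme reaction without inhibitor and -100% = no enzyme wells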
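Fluorescence-quenching assay: 15 nM Sfp-PPTase preincubated 15 min at room temperature with compound, then 5 uM rhodamine-CoA and 12.5 uM BHQ-2-labelled YbbR peptide added. Fluorescence (ex 525/em 598 nm) read at start and after 30 min; difference gives rate.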
G9a block – inhibitors of human histone lysine methyltransferase G9a. G9a H3K9 monomethylation, AlphaScreen, 2 h. Potency, µM (top dose mostly 102 µM), for the others: at the top dose activity, negative = inhibition, most hits filed as inhibitors. 8.8% of 350,000 active. AID 504332; note: % is set by controls: 0 for no effect and ±100 for the full control effect; nearly all actives have a fitted effect of over 75% in size
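Chemiluminescent proximity detection of H3K9 monomethylation, read after 10 min bead incubation in the dark. Reaction: 20 nM G9a, 500 nM biotin-H3K9 peptide, 20 uM SAM cofactor, 2 h, room temperature, following 15 min enzyme-compound preincubation.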
Numbers without * were called inactive; ? = inconclusive; · = no result given; ! = not active in a repeat; [ ] = another dose, or the depositor's remark. An excerpt weighted towards active compounds, which were near 12% of everything screened. Calls come from the whole dose curve; as a rule, active = well fitted curve in the direction sought with a large enough effect; inconclusive = small, poorly fitted or top-dose-only effect, or another doubt; inactive = no such curve, though single readings can be large; an effect the other way counts as inactive or inconclusive. Potency is the fitted concentration of half-maximal effect.

SMILES | HP1b binding inh | PLK1 PBD inh | BAZ2B inh | JMJD2A Tudor inh | Sfp inh | G9a block
COc1cccc(CNC(=O)Cn2c(=O)cc(C)c3c(C)nn(C)c32)c1OC | 45.8% | · | -10.8% | -8.7% | · | 8.4%[59 µM]
O=C1COc2ccc(S(=O)(=O)N3CCCC3)cc2N1 | 19.0% | -8.4% | 6.9% | -0.7% | 6.6% | -3.3%[59 µM]
Cc1ccnc(N2CCN(c3cc(C)c(C#N)c4nc5ccccc5n34)CC2)c1 | 23.4% | -3.4% | · | -4.5% | · | ·
Cn1c2c(c3ccccc31)CCN(CCCCN1CCN(c3ccccc3)CC1)C2=O | ? | -7.1% | · | 50.1µM* | · | ·
Cc1cc(-n2c(C)cc(C(=O)COc3cccnc3[N+](=O)[O-])c2C)no1 | -11.6% | -7.3% | ? | -22.8% | · | 39.8µM*
Cc1cc(-c2ccco2)n2c(nc3ccccc32)c1C#N | 0.0% | 10.6µM* | 9.0% | -13.0%[11.4 µM] | -25.2% | ?
Cc1ccc(S(=O)(=O)N(CC(=O)Nc2ccccc2C(=O)O)c2ccc(Cl)cc2)cc1 | 40.9% | 37.7µM* | ? | -4.8% | 26.6% | -34.2%[59 µM]
CCCCc1ccc(-n2c(Cc3cccs3)n[nH]c2=S)cc1 | -19.4% | -15.7% | ? | ? | -9.7% | 1.78µM*
COc1ccc(-c2[nH]c(-c3ccc(F)cc3)nc2SCC(=O)Nc2ccc(OC)c(OC)c2)cc1 | -17.2% | · | -0.4% | ? | · | -4.5%[59 µM]
Cc1c(N=C2C=CC(=O)c3ccccc32)c(=O)n(-c2ccccc2)n1C | 10µM* | 18.9µM* | 28.2µM* | 44.7µM* | 17.8µM* | 35.5µM*
Cc1ccc(C(C)C)c(OCC(=O)NN=C2CCCC(=O)C2)c1 | -0.8%[57 µM] | -10.2% | · | -34.5% | · | ·
O=C(CC1S/C(=N/N=C/C=C/c2ccccc2)NC1=O)Nc1ccc(C(=O)O)cc1 (stereo not given) | 23.7% | -2.3% | 79.4µM* | -17.4% | -4.9% | ?
S=C(Nc1ccc(Oc2ccccc2)cc1)N(CCCN1CCOCC1)Cc1ccccn1 | -12.8% | ? | ? | -16.2% | -75.8% | 31.6µM*
COc1cc(/C=C(\C#N)c2ccccn2)cc(OC)c1O | 23.8% | 23.7% | -17.2% | -20.7% | -21.5% | ?
COc1ccccc1/C=C/C(=O)OCC(=O)N1c2ccccc2CC1C (stereo not given) | 31.9% | 0.4% | 2.9% | 4.9% | · | 18.5%[59 µM]
COc1ccc(OC)c(NC(=O)Cn2c(=O)n(-c3cccc(C)c3)c(=O)c3c2c2cc(C)ccc2n3C)c1 | 21.3% | · | 4.8% | -11.9% | · | 4.0%[59 µM]
O=C1CC(NCC2CCCO2)C(=O)N1c1ccc(F)cc1 (stereo not given) | 23.6% | 2.3% | -8.1% | -17.9% | -16.0% | 50.1µM*
CC1=C/C(=N\N=C2\NC(=O)C(CC(=O)Nc3ccccc3)S2)CC(C)(C)C1 (stereo not given) | 7.0% | 23.8µM* | 0.1% | ? | 6.6% | -33.1%
Cc1cc(=O)oc(C)c1C(=O)NCc1ccccn1 | 19.2% | -5.4% | 15.8µM* | 2.51µM* | -28.8% | 1.58µM*
CCCSc1nnc2n(-c3ccc(OC)cc3)c(=O)c3c4c(sc3n12)COC(C(C)C)C4 (stereo not given) | 38.3% | · | -1.0% | 0.0% | · | -14.9%[59 µM]
COc1ccc(/C=C(/C#N)C(=O)Nc2ccccc2C)cc1C(=O)O | 26.9% | -3.1% | -8.2% | -27.4% | -13.9% | 21.3%[59 µM]
COc1ccc(C(=O)NC(=S)Nc2ccc(CN3CCOCC3)cc2)cc1 | -5.9% | 0.0% | -34.1% | -12.5% | -3.0% | 44.7µM*
O=C(COc1ccc2c(c1)OCO2)Nc1nnc(Cc2ccccc2)s1 | ? | 23.8µM* | -8.8% | -15.5% | -91.4% | 17.8µM*
c1ccc(-c2nn[nH]n2)nc1 | 26.9% | 0.2% | 5.62µM* | 7.08µM* | 56.2µM* | ·
CCOc1ccc(C(=O)Nc2nnc(SCc3cc(=O)c4cc(C)ccc4[nH]3)s2)cc1 | 19.2%[57 µM] | · | -0.3% | -9.7% | · | -12.3%[59 µM]
SMILES | HP1b binding inh | PLK1 PBD inh | BAZ2B inh | JMJD2A Tudor inh | Sfp inh | G9a block
O=C(NCCc1ccccc1)C(=O)NCC(c1cccnc1)N1CCN(c2ccccc2)CC1 (stereo not given) | 18.8% | · | ? | -9.5% | · | -5.7%[59 µM]
COc1ccc(-c2cn(-c3ccc(C)c(Cl)c3)c(=S)[nH]2)cc1OC | -3.9% | 26.7µM* | -10.0% | -14.7% | -24.5% | 50.1µM*
O=C(NCc1ccccn1)c1ccc(-c2ccccc2)cc1 | 46.5% | -3.9% | 0.0% | 9.7% | -0.7% | 1.1%
Cc1ccc(S(=O)(=O)N2CCN(C(=O)Cc3ccccc3)CC2)cc1C | 35.2% | -6.0% | 4.8% | -20.8% | · | ?
Cc1ccc(C(=O)N/C(=C/c2ccc(Cl)cc2)C(=O)NCC2CCCO2)cc1 (stereo not given) | 33.2% | 3.6% | 6.2% | 3.0% | 2.0% | 21.9%[59 µM]
CCOCCCn1c(SCC(=O)NC2CCCC2)nc2ccccc2c1=O | 23.2% | 26.7µM* | 12.6% | ? | -0.3% | 40.7%[0.501 µM]
CC(C)(C)c1cc(/C=C(\C#N)C(N)=S)cc(C(C)(C)C)c1O | · | · | · | · | -22.5% | 28.2µM*
COc1cc(C2C(C#N)=C(N)Oc3c2oc(CO)cc3=O)ccc1OC(C)C (stereo not given) | 12.6% | 0.0% | -5.0% | 15.8µM* | -28.7% | ?
CCOc1ccc(S(=O)(=O)NCCC(=O)NC2CCC(C)CC2)cc1 (stereo not given) | 18.1%[57 µM] | -3.3% | · | -2.8% | · | ·
Cc1cc(C)c2c(N)c(C(=O)Nc3ccccc3Br)sc2n1 | 47.9% | -5.4% | 3.9% | 2.7% | -25.0% | ·
COCCOC(=O)c1c(C)oc2ccc(O)c(CN3CCC(C)CC3)c12 (tested in a mixture with another compound) | -5.4% | -10.3% | · | -13.8% | · | ·
Cc1ccc(C)c(NCC(=O)NNC(=S)Nc2ccccc2)c1 | 19.2% | -3.5% | -18.8% | -28.0% | 12.9% | 22.4µM*
CC(C)OCC(O)CCc1n[nH]c(=S)n1-c1ccccc1 (stereo not given) | 28.4% | -12.5% | 11.9% | 6.31µM* | 79.4µM* | 3.55µM*
Cc1nnc(N2CCCC(C(=O)NCc3ccccc3F)C2)c2nn(-c3ccccc3)c(C)c12 (stereo not given) | 20.4% | -15.7% | 0.3% | -24.8% | 9.3% | 11.2%
CS(=O)(=O)c1cccc(C(=O)Nc2nnc(C3=COCCO3)o2)c1 | 75.0% | ? | 17.8µM* | 3.16µM* | · | -10.0%[0.501 µM]
O=C(COc1ccc(/C=N/NS(=O)(=O)c2ccccc2)cc1)NCc1ccccc1 | 24.6% | -10.3% | -5.4% | -26.1% | 0.0% | 7.5%[12.7 µM]
CCCCCCCCCCCCCCOS(=O)(=O)O | · | · | · | · | 14.3% | ·
Cc1cc(C(F)(F)F)nn1CC(=O)NNC(=S)Nc1ccc(F)cc1 | 32.3% | -8.1% | 1.1% | -9.7% | 1.3% | -9.8%[12.7 µM]
